Measured values: publication PMC10726135, “HNF4α isoforms regulate the circadian balance between carbohydrate and lipid metabolism in the liver”
The full ranking holds about 18,000 sequences; the median of “log2 normalized intensity” is about 0.39, and the highest 2% start at about 6.6. The list comes from a sample in which the highest values are over-represented; it also holds similar and randomly drawn sequences.

Each sequence was assayed against T1, HNF4alpha2 (COS-7 nuclear extract) (Homo sapiens, UniProt P41235 1-474) (assay: protein-binding microarray; COS-7 nuclear extract on double-stranded Agilent 4x180k PBM; binding buffer, salt, pH and temperature not given in the material; high values mean tight binding). Conditions: chain copies: 2; label: 3' end of strand 1 on the slide; dsDNA, one strand shown.
T1 sequence: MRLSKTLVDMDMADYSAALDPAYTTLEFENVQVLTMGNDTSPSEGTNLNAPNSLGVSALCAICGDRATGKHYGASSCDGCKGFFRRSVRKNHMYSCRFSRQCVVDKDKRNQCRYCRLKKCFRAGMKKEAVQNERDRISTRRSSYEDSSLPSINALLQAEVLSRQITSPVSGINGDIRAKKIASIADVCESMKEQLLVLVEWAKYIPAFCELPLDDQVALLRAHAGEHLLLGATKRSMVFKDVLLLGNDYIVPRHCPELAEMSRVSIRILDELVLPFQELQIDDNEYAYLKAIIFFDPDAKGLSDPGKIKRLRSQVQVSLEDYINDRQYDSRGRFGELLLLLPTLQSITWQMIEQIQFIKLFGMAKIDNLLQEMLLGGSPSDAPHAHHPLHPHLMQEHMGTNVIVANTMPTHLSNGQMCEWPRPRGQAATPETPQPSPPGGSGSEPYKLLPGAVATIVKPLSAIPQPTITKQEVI
Procedure, shortened: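 A human HNF4α isoform was expressed in COS-7 cells by transient CaPO4 transfection, and nuclear extracts were prepared. These were applied to a custom Agilent SurePrint G3 4x180k array carrying ~44,000 test sequences in quadruplicate as double-stranded ~60-nt oligonucleotides, and an Agilent G2565CA scanner imaged bound HNF4α at 2-µm resolution. The background-corrected, normalized gProcessedSignal from Agilent software was used as the binding signal.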
Work on “TTGTCCCTTTTCTATCCAGATGATCTTTACGCCTAGGGAGATTAGAGTATCGGTCGA” yielded a binding signal of 2.25 log2 normalized intensity. “TACATTGGACAACTGTACTTTGGACTGGGGGCCTAGGGAGATTAGAGTATCGGTCGA” gave a binding signal of 5.99 log2 normalized intensity. In the case of “ATTCTCACCACTAGGAAACTGACCTTTGCTGCCTAGGGAGATTAGAGTATCGGTCGA”, the binding signal is reported as 5.16 log2 normalized intensity. “TTGAGCTGGATGACCTTTGTCCTGGCACAAGCCTAGGGAGATTAGAGTATCGGTCGA” showed a binding signal of 7.13 log2 normalized intensity. Work on “CTGGTCGACCTCCCCGTCACCCTCCCCGCCGCCTAGGGAGATTAGAGTATCGGTCGA” yielded a binding signal of 6 log2 normalized intensity. In the case of “GACTCCAGTGATCTTATCGCCTAGTACTCCGCCTAGGGAGATTAGAGTATCGGTCGA”, the binding signal is reported as -0.841 log2 normalized intensity. In the case of “ATTTGACAATTTACAGTGTTCAAAGGTAGCGCCTAGGGAGATTAGAGTATCGGTCGA”, the binding signal is reported as 1.66 log2 normalized intensity. With “GGCTGATGACCTTTGACTGAGATGGGAGCAGCCTAGGGAGATTAGAGTATCGGTCGA” the binding signal was 4.03 log2 normalized intensity. Sequence “GTACTTTGTACATGGGAATAGACATTCCAGGCCTAGGGAGATTAGAGTATCGGTCGA” has a binding signal of 2.04 log2 normalized intensity. Sequence “AGCAATTCAAATTCTTTGCCATGACCTTTGGCCTAGGGAGATTAGAGTATCGGTCGA” has a binding signal of 5.51 log2 normalized intensity. “AAAATTAAGGTTCAAAGGGAAAAAATAATCGCCTAGGGAGATTAGAGTATCGGTCGA” showed a binding signal of -0.757 log2 normalized intensity. For “TTGTCAGTGCCCTATACAGACCTTTGTATAGCCTAGGGAGATTAGAGTATCGGTCGA”, the binding signal was 2.96 log2 normalized intensity. Sequence “TTGGGTCACAATCACAAATGCCTTCAGGGGGCCTAGGGAGATTAGAGTATCGGTCGA” has a binding signal of 0.838 log2 normalized intensity. “AGCGGCCTTCCCCTTTTTCTGTAAAGCTTTGCCTAGGGAGATTAGAGTATCGGTCGA” showed a binding signal of 1.21 log2 normalized intensity. With “GGTGTGAGAGGGCAAAGGTCACAGCATTAGGCCTAGGGAGATTAGAGTATCGGTCGA” the binding signal was 6.76 log2 normalized intensity. With “AGTCTGATTCTAGGGCCCATGCCCTTAGCCGCCTAGGGAGATTAGAGTATCGGTCGA” the binding signal was 0.883 log2 normalized intensity. For “ATCTTCCTCCCCCCTTGGCTACATGTTTGTGCCTAGGGAGATTAGAGTATCGGTCGA”, the binding signal was 3.7 log2 normalized intensity. Work on “AAGTATCTCGGTCAAACCTTTGACCCTTTAGCCTAGGGAGATTAGAGTATCGGTCGA” yielded a binding signal of 6.7 log2 normalized intensity. For “CTGTGCTGCCCTTTGCCCTTTGGGAAGGGGGCCTAGGGAGATTAGAGTATCGGTCGA”, the binding signal was 5.8 log2 normalized intensity. “AGGTCAAAGTGCAACTACAAGGAGCAGCCTGCCTAGGGAGATTAGAGTATCGGTCGA” was tested, and the binding signal was 3.48 log2 normalized intensity. Sequence “GTATCAGGGCTCAGGAATGTGGGGTCAACAGCCTAGGGAGATTAGAGTATCGGTCGA” has a binding signal of 2.99 log2 normalized intensity. “GTCTCTCAGGCACAGCTCGACCTTTGACCTGCCTAGGGAGATTAGAGTATCGGTCGA” showed a binding signal of 10.1 log2 normalized intensity. In the case of “AACAGTGAATGTTTCGTAATATTTAGGTGTGCCTAGGGAGATTAGAGTATCGGTCGA”, the binding signal is reported as 1.49 log2 normalized intensity. “GCCTTATTATCTGCTTTTATGACCTTTGACGCCTAGGGAGATTAGAGTATCGGTCGA” showed a binding signal of 7.34 log2 normalized intensity. Sequence “TTACTATAGGTTCTACTCTCCCCAGTTCAAGCCTAGGGAGATTAGAGTATCGGTCGA” has a binding signal of 3.24 log2 normalized intensity. “CTCTCCCTCCTCTCTGAGCAGTCAAACTGGGCCTAGGGAGATTAGAGTATCGGTCGA” showed a binding signal of 1.96 log2 normalized intensity. “TCCCCACTTATTACCGGTGTGACTTTGGTTGCCTAGGGAGATTAGAGTATCGGTCGA” was tested, and the binding signal was 2.1 log2 normalized intensity. Work on “CGACCCCTCGAGGCAACCTTTGACCTGGTAGCCTAGGGAGATTAGAGTATCGGTCGA” yielded a binding signal of 7.48 log2 normalized intensity. In the case of “GGGCCAGCAAGAGGTGACCCCAGGGCAAAGGCCTAGGGAGATTAGAGTATCGGTCGA”, the binding signal is reported as 2.92 log2 normalized intensity. In the case of “TCAGGCCATTTCACCTTTGCCCTGTCAGTCGCCTAGGGAGATTAGAGTATCGGTCGA”, the binding signal is reported as 5.88 log2 normalized intensity. For “GCCAAGCTCTGGGCTAGTCCCTGAGTATTAGCCTAGGGAGATTAGAGTATCGGTCGA”, the binding signal was -0.902 log2 normalized intensity. “TTTGTTGCCTCTTTTCTGCTTTTGGAATTTGCCTAGGGAGATTAGAGTATCGGTCGA” was tested, and the binding signal was 2.71 log2 normalized intensity. Sequence “AAGAGACTTTGCCCTTTTTTTCTCTCCCCTGCCTAGGGAGATTAGAGTATCGGTCGA” has a binding signal of 3.42 log2 normalized intensity. “ATCCTTACACAGCAGCTTTAGTCAGAGATTGCCTAGGGAGATTAGAGTATCGGTCGA” was tested, and the binding signal was -0.896 log2 normalized intensity. Sequence “GGCGCCGCTCTGAGTGACCTTTCACCCGCGGCCTAGGGAGATTAGAGTATCGGTCGA” has a binding signal of 6.81 log2 normalized intensity. “CTAAAAACATTGTGGAGCTCATGTAAGGTCGCCTAGGGAGATTAGAGTATCGGTCGA” showed a binding signal of 1.62 log2 normalized intensity. Work on “TTGGCAGATTAGATATATCTGTACTCAAACGCCTAGGGAGATTAGAGTATCGGTCGA” yielded a binding signal of 1.27 log2 normalized intensity. For “CCCACCCCCACGCCCCCCAGCGGAAGTCCAGCCTAGGGAGATTAGAGTATCGGTCGA”, the binding signal was 6.97 log2 normalized intensity. “ATATTAACCTTTGCCCCAGCTGTCACCCAGGCCTAGGGAGATTAGAGTATCGGTCGA” was tested, and the binding signal was 5.03 log2 normalized intensity. “TGCCTCCTTCAAGGATTAGCAGATAAATCTGCCTAGGGAGATTAGAGTATCGGTCGA” showed a binding signal of -0.904 log2 normalized intensity. “GAGGTTCCTGGAACTCTGACCTTTGCCCCCGCCTAGGGAGATTAGAGTATCGGTCGA” was tested, and the binding signal was 10.5 log2 normalized intensity. Sequence “CTGGCAGCACCTGAAGAATTTGGACTTTGCGCCTAGGGAGATTAGAGTATCGGTCGA” has a binding signal of 7.7 log2 normalized intensity. With “GTGAGGTCACAGTATTCATTCCCCTAGTATGCCTAGGGAGATTAGAGTATCGGTCGA” the binding signal was 2.55 log2 normalized intensity. With “GTGGGAGAGCAAGGGTCAAGGGTCATTTGTGCCTAGGGAGATTAGAGTATCGGTCGA” the binding signal was 6.7 log2 normalized intensity.
